Structures are written as SMILES. The campaign covered roughly 190,000 compounds. About 360 (0.19%) were called active. Another 2% or so got no clear call; they are omitted. Shown is part of a subset that was picked to be rich in actives. A number with no mark means an inactive call.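 How the source made its calls: active means GTP binding activity at least 20 points away from 100%, either lowered or raised; inconclusive means signal likely due to the compound's own green fluorescence; inactive means the rest.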

The target in this assay is Ras-related protein Rab-2A (Canis lupus familiaris) (UniProt P61105). Put plainly: modulators of GTP binding to Rab2A wildtype, primary screen, biochemical, dog, bead-based flow cytometry, multiplex (AID 760).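 Further: 0% = beads with excess unlabeled GTP and 100% = no-compound control corrected for plate trend.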 As to conditions: GST-Rab2 wt beads, Bodipy-GTP binding, at 10 µM. (In general: Flow cytometry measures light scatter and fluorescence of single cells or particles in a stream.)
For the molecule `CCCn1c(N)c(C(=O)CSc2nc3ccccc3c(=O)n2-c2ccc(OC)cc2)c(=O)[nH]c1=O`, the GTP binding activity is 92%. On to `CCCCOc1ccc(N(CC(=O)NC(C)C)C(=O)CCC(=O)Nc2ccccn2)cc1`, for which the GTP binding activity was 97%. In the case of `CCC(O)C1CCN(Cc2cn(-c3ccc(OC)cc3)nc2-c2cccc(F)c2)CC1` (stereo not drawn) it was 102%; in that of `Cc1ccc2cc(CN(c3ccc(C)c(C)c3)S(C)(=O)=O)c(=O)[nH]c2c1`, 98%. In the case of `O=C(CSc1ccc([N+](=O)[O-])cn1)Nc1ccc(N2CCOCC2)c(Cl)c1`, the GTP binding activity is 96%. Then `COc1ccc(N2CCN(C(=O)CNS(=O)(=O)c3ccc(C)c(C)c3)CC2)cc1`, with 96%; and `CCCOC1CCCN(Cc2cn(C)nc2-c2ccccc2F)C1` (stereo not drawn), with 96%; and `CCN(CC)c1ccc(C(=O)c2cnc(/N=C/N(C)C)s2)cc1`, with 95%. Then `Fc1ccccc1Cc1ccc(Cl)nn1`, with 96%; and `CN1C(=O)/C(=C\c2ccc(-c3ccccc3)o2)SC1=S`, with 88%.

As for `O=S(=O)(Nc1cc(S(=O)(=O)N2CCOCC2)ccc1N1CCCC1)c1cccs1`, the GTP binding activity is 98%. As to `Cc1ccc(C2=NN(C(=O)COc3ncnc4ccccc34)C(c3ccco3)C2)cc1` (stereo not drawn), the GTP binding activity was 93%. Regarding `Cc1ccc(C(=O)NN(CCC#N)C2=NS(=O)(=O)c3ccccc32)cc1`, the GTP binding activity is 95%. In the case of `CC1CCCCC1NC(=O)CO/N=C/c1ccc(OC(F)F)cc1` (stereo not drawn) it was 97%. Then `Cc1ccc(N(C(=O)Cc2cccs2)C2C=CS(=O)(=O)C2)cc1Cl` (stereo not drawn), with 100%; and `COc1ccc(N(CC(=O)NC2CCCC2)C(=O)CS(=O)CC(=O)Nc2ccc3c(c2)OCO3)cc1` (stereo not drawn), with 95%; and `O=C(O)/C=C/c1cn(Cc2ccccc2)nc1-c1cccs1`, with 127% [activator] (active). In the case of `CCc1ccccc1NC(=O)CSc1nnc(-c2ccncc2)o1` it was 99%; in that of `CN1C(=O)/C(=C/C=C2\SCCN2C)OC1=S`, 98%; in that of `CC1(C)CC(=O)c2ccc(O)cc2O1`, 97%. Consider `COC(=O)C1=C(C)NC(=O)/C1=C/c1ccc(CNS(=O)(=O)c2ccc(C)cc2)o1`, for which the GTP binding activity was 100%. In the case of `CC(C)NC(=O)NC(=O)CSc1nnc(-c2ccccc2F)n1N` it was 97%.

With `Cc1ccc(-c2nn(-c3cccc(F)c3)cc2CNCCc2ccncc2)o1`, the GTP binding activity is 101%. Regarding `COc1ncnc2sc3c(c12)CCCC3`, the GTP binding activity was 102%. On to `Cc1ccccc1CC1(CO)CCCN(Cc2ccc3c(c2)OCCO3)C1` (stereo not drawn), for which the GTP binding activity is 99%. In the case of `CCOC(=O)c1sc(NC(=O)CSc2n[nH]c(CC)n2)nc1C` it was 97%; in that of `Cc1ccc(NC(=S)N(Cc2ccco2)C(C)c2cccs2)cc1` (stereo not drawn), 101%; in that of `Cc1cc(C2=NNC(=Nc3ccc(S(=O)(=O)N4CCOCC4)cc3)SC2)c(C)n1CC1CCCO1` (stereo not drawn), 101%. As for `O=C(Nc1ccc(F)c([N+](=O)[O-])c1)C1CC(=O)N(Cc2ccccc2)C1` (stereo not drawn), the GTP binding activity was 92%.

Take `O=C(CCc1ccccc1)NCCc1cccs1`: the GTP binding activity was 100%. In the case of `COc1ccc(CCNC(=O)COC(=O)Cc2cc(OC)c(OC)c(OC)c2)cc1` it was 96%; in that of `COc1ccc(-c2nn(-c3ccccc3)cc2CN2CCCO2)c(F)c1`, 100%; in that of `CN(CCC1CCOCC1)Cc1cn[nH]c1-c1ccc(-c2ccccc2)cc1`, 96%. In the case of `O=C(NNC(=S)NC(=O)c1cn(-c2ccccc2)nc1-c1ccccc1)c1ccncc1` it was 90%; in that of `CN(C)CCCn1c(SCCN2C(=O)c3ccccc3C2=O)nc2ccccc2c1=O`, 95%; in that of `Cc1ccc(SC(CC(=O)c2ccc(C(C)(C)C)cc2)C(=O)O)cc1` (stereo not drawn), 78% (active). Then `CCC1(CC)NC(=O)N(Cc2nc3ccccc3s2)C1=O`, with 98%; and `COc1cc(/C=N/Nc2ccc(C)cc2)cc(Br)c1O`, with 94%; and `COc1cc(CN(C)Cc2nc3cc(C(F)(F)F)ccc3c(=O)[nH]2)ccc1OC(F)F`, with 94%.

With `O=S(=O)(NCc1ccccc1)c1ccc(S(=O)(=O)N2CCCC2)cc1`, the GTP binding activity was 100%. In the case of `COc1ccc(C(=O)OCC(=O)NCC2CCCO2)cc1[N+](=O)[O-]` (stereo not drawn) it was 93%; in that of `CCCC(c1nnnn1C(C)(C)C)N1CCN(Cc2ccccc2)CC1` (stereo not drawn), 98%; in that of `O=c1/c(=C/c2ccc(CNS(=O)(=O)c3ccccc3)o2)sc2n1CCN=2`, 74% (active). In the case of `CC1COc2ccccc2N1C(=O)c1cccnc1Cl` (stereo not drawn) it was 99%; in that of `Cc1noc(C)c1S(=O)(=O)Nc1ccc(C(=O)N2CCN(c3ccc(F)cc3)CC2)cc1`, 96%; in that of `O=C(COC(=O)C12CC3CC(CC(O)(C3)C1)C2)NC12CC3CC(CC(C3)C1)C2`, 100%. On to `COc1ccc(OC)c(-c2csc(NC(=O)C3=NNC(=O)CC3)n2)c1`, for which the GTP binding activity was 96%. As for `CCN(c1ccccc1)S(=O)(=O)c1ccc2[nH]c(=O)[nH]c2c1`, the GTP binding activity is 99%. Then `CSCCNCc1cn(-c2ccc(F)cc2F)nc1-c1ccccc1C`, with 100%; and `O=C(Nc1ccc(F)cc1)C1CCN(C(=O)c2ccc([N+](=O)[O-])cc2)CC1`, with 97%; and `COC(=O)c1ccc(/C=N/N2C(C)CCCC2C)cc1` (stereo not drawn), with 100%. Then `O=C(CC1SC(=Nc2ccccc2F)N(CCN2CCOCC2)C1=O)Nc1ccc(F)cc1F` (stereo not drawn), with 97%; and `CCCSc1nc2[nH]ncc2c(=O)[nH]1`, with 99%; and `CCOC(=O)c1sc(NC(=O)c2cc(S(=O)(=O)N3CCOCC3)ccc2C)nc1C`, with 98%. Then `Cc1ccc(NC(=S)NC(=O)c2ccc(-c3ccccc3)cc2)c(C)c1`, with 97%. For `COc1ccc(S(=O)(=O)N2CCOCC2)cc1C(=O)Nc1nc2ccccc2s1`, the GTP binding activity is 72% (active). Then `O=C(O)CCc1nc2cc(Cl)ccc2n(Cc2ccccc2)c1=O`, with 98%; and `COC(=O)c1cc(NC(=O)c2cccnc2)ccc1N1CCOCC1`, with 96%. Then `CCOC(=O)c1ccc(N/C(=N/S(=O)(=O)c2ccccc2)c2ccccc2)cc1`, with 95%; and `Cc1ccnc(NC(=O)CCCOc2ccccc2)c1`, with 97%; and `CC(=O)Nc1ccc(S(=O)(=O)Nc2nccc(/C=C/c3ccccc3F)n2)cc1`, with 99%. Then `COc1ccc(CCNC(=O)CCn2c(=O)c3ccccc3n(CC(=O)NCC3CCCO3)c2=O)cc1OC` (stereo not drawn), with 96%; and `Cc1nc(N2CCCCC2)sc1C=O`, with 105%. Take `COc1cccc2c1OCC(CN1CCN(C3CCCCC3)C(CCO)C1)=C2` (stereo not drawn): the GTP binding activity is 100%.

On to `NC(=O)Cn1nc([N+](=O)[O-])nc1Oc1ccc(Br)cc1`, for which the GTP binding activity was 97%. Consider `O=C(/C=C\c1cn(-c2ccccc2)nc1-c1cccs1)N1CCOCC1`, for which the GTP binding activity was 104%. With `COC(=O)c1sc2[nH]c(=S)n(N)c(=O)c2c1C`, the GTP binding activity was 100%.

For `COc1ccc(C(=O)CSc2nnnn2C)c(OC)c1`, the GTP binding activity was 98%. With `CCOc1ccccc1N1CCN(C(=O)COc2ccc3c(C)cc(=O)oc3c2)CC1`, the GTP binding activity is 98%.

As to `CC(C)CCC(C)NC(=O)c1ccc2nccnc2c1` (stereo not drawn), the GTP binding activity is 97%.

On to `O=C(CCN1C(=O)c2ccccc2C1=O)NCCCn1ccnc1`, for which the GTP binding activity was 101%. Regarding `O=C(Cc1csc(Nc2nc(=S)[nH]c3ccccc23)n1)NCCCN1CCN(c2cccc(Cl)c2)CC1`, the GTP binding activity was 78% (active). In the case of `CCN(CC(=O)NCc1cccs1)S(=O)(=O)c1ccc(NC(C)=O)cc1` it was 96%; in that of `Cc1ccc(NC(=O)Nc2cccc(C(F)(F)F)c2)nc1`, 103%. Turning to `COC(=O)c1ccc(CN2CCN(CCCc3ccccc3)C(CCO)C2)cc1` (stereo not drawn), the GTP binding activity is 97%.

As to `Cc1ccc(S(=O)(=O)N2CCOCC2)cc1NC(=O)CSc1nnc(N)s1`, the GTP binding activity was 98%. In the case of `Cc1ccc(CSCC(N)C(=O)O)cc1` (stereo not drawn) it was 97%; in that of `COc1cccc(CN(C)CC(=O)Nc2sc3c(c2C#N)CCC3)c1`, 92%; in that of `CC(C)NC(=O)/C(C#N)=C\c1ccc(N(C)C)c(Br)c1`, 94%. Then `CCOc1ccc(N2C(=O)CN(c3cccc4ccccc34)C2=S)cc1`, with 99%; and `COc1ccc(-n2c(C)nn(CC3CC3)c2=O)cc1`, with 100%. Then `C=CCN(CC=C)S(=O)(=O)c1ccc(C(=O)Nc2sc3c(c2C(N)=O)CCCCC3)cc1`, with 101%; and `Cc1ccc(CSc2nc3[nH]ncc3c(=O)[nH]2)cc1`, with 79% (active). Turning to `COc1ccc(/C=C/C2=CC(C)(C)NC(=S)N2)c(OC)c1`, the GTP binding activity was 96%.

Take `N/C(=N\OC(=O)COc1ccc([N+](=O)[O-])cc1)c1ccc(Br)cc1`: the GTP binding activity was 98%. On to `CC(=O)Nc1ccc(OCCC[n+]2cccc(C(=O)[O-])c2)cc1`, for which the GTP binding activity was 97%.

In the case of `CCCCC(NC(=O)c1cccc(Br)c1)C(=O)O` (stereo not drawn), the GTP binding activity was 93%. In the case of `Cc1ccc(NC(=O)c2ccc(S(=O)(=O)NCC3CCCO3)cc2)cc1C` (stereo not drawn) it was 97%; in that of `O=C(/C=C/c1ccc(N2CCOCC2)cc1)c1ccccc1`, 97%. In the case of `O=C(CCC(=O)N1CCCC1)Nc1ccc([N+](=O)[O-])cc1`, the GTP binding activity was 101%. Take `Cc1cc(C)n(-c2ccc3nncn3n2)n1`: the GTP binding activity was 102%. `COc1ccc(NC(=O)c2c(SC)nsc2SC)cc1`: the GTP binding activity is 100%. Then `C/C=C/C=C/C(=O)OCC(=O)Nc1ccc(Cl)cc1`, with 93%. Take `Nc1c(C(=O)O)cnn1-c1ccccc1`: the GTP binding activity was 96%. With `C=CCC(C(=O)c1ccccc1)[N+](C)(C)CC=C` (stereo not drawn), the GTP binding activity was 96%. As for `CCOC(=O)c1ccc(Nc2cc(C)nc3nc(C)nn23)cc1`, the GTP binding activity was 98%. Consider `O=C(Nc1ccc2oc(-c3ccccc3F)nc2c1)c1ccco1`, for which the GTP binding activity is 96%. For the molecule `C/C(=N\NC(=O)OC(C)(C)C)c1ccc[nH]1`, the GTP binding activity was 98%. `Cc1c(Br)ccc(NC(=O)COc2ccccc2C(N)=O)c1C`: the GTP binding activity was 102%. Regarding `CCOC(=O)c1ccc(NC(=O)C2CC(=O)Nc3nc4ccccc4n32)cc1` (stereo not drawn), the GTP binding activity was 94%. On to `CCOC(=O)C1(Cc2ccc(Cl)cc2)CCN(C(=O)C2=NNC(=O)CC2)CC1`, for which the GTP binding activity was 101%. Then `CCOC(=O)c1sc(NC(=O)CSc2nc(O)c(Cc3ccccc3)c(=O)[nH]2)nc1C`, with 93%; and `CCOC(=O)c1nc(Nc2ccc(C(=O)OC)cc2)c2ccccc2n1`, with 77% (active); and `COCCNc1nc2nonc2nc1N(C)Cc1ccc(C)cc1`, with 95%. Take `CCc1nnc(NC(=O)CSc2nnnn2-c2cccc(C(C)=O)c2)s1`: the GTP binding activity was 97%. Then `COc1ccc(Cl)cc1N(CC(=O)N/N=C/c1ccc(OCC(N)=O)cc1)S(C)(=O)=O`, with 99%; and `Cc1nc(N2CCOCC2)sc1C(=O)NN`, with 100%. Take `COc1ccc(S(=O)(=O)NCC2CCCN(C(=O)c3occc3C)C2)cc1` (stereo not drawn): the GTP binding activity is 97%.

Consider `O=C(NNC(=O)c1ccccc1[N+](=O)[O-])Nc1ccccc1C(F)(F)F`, for which the GTP binding activity was 101%. Then `O=C(O)/C=C/c1cn(-c2ccccc2)nc1-c1cccs1`, with 93%; and `Cc1cc(C)n(CC(=O)Nc2ccc([N+](=O)[O-])cc2)n1`, with 96%; and `CC1(C)CN(c2ccc(-c3ccnc4ncnn34)cc2)C1=O`, with 99%. As to `CN(C)CCOCCOc1ccc(Cl)c2ccccc12`, the GTP binding activity is 106%.

The record behind these values is PubChem BioAssay AID760 (NMMLSC, 2007).
